Screens deposited in PubChem BioAssay by several laboratories.
DAT uptake mod = human DAT dopamine uptake with cocaine, either direction. B-score at 10 µM. 1.3% of 110,000 active. Q01959. AID 449768. LLC-PK1 hDAT cells, [14C]-dopamine uptake with cocaine IC80; actives deviate in either direction;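 active means Z score or B-score, a plate-position-corrected score, falls beyond the plate's 99.7% confidence bounds, in either direction; inactive means both scores lie inside the 99.7% bounds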;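 further: scored against the spread of the other compound wells on the same plate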
FAK inh = FAK (human) kinase inhibition; inhibition, %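 (tested at 7 µM)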; biochemical FAK kinase activity assay; 0.84% of 97,000 active; in the data active means inhibition above about 19%;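 further: 0% = DMSO and 100% = reference compound high control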
CD11b adhes enh = increases human CD11b/CD18 adhesion to fibrinogen; P05107+P11215; K562 CD11b/CD18 adhesion to fibrinogen, ATPlite luminescence; activation, % at 10 µM; 0.07% of 93,000 active; AID 1499;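 active means 10 µM primary screen giving 50% or more activity, confirmed by 40% or more on retest at that dose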
PTK2B oligo ant = Pyk2 (human) oligomerization antagonism; Q293 cells, Pyk2 FERM NanoBiT luminescence; stronger effect = lower value; z-score (the deposit names both 25 µM and 10 µM); 0.83% of 99,000 active;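 active means Z-score of -3 or lower, scaled per plate to the spread of control and sample wells; inactive means z-score above -3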;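 further: negative z-score means lost luminescence so less FERM oligomerization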
Mac1 fbg inh = inhibitors of human CD11b/CD18 binding to fibrinogen | AID 1497 | K562 CD11b/CD18 adhesion to fibrinogen, ATPlite luminescence; Mn2+ added to activate the integrin | 0.54% of 93,000 active | inhibition, % at 10 µM | P05107+P11215;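 active means primary inhibition of 50% or more at 10 µM, then 40% or more on retest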
D1 allo mod = allosteric modulators of human D1 dopamine receptor. HEK293 D1, CRE-luciferase, dopamine EC30 potentiation; actives deviate in either direction. 5.9% of 58,000 active. B-score at 10 µM. AID 641. P21728;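 active means luminescence count or its row- and column-corrected plate score outside the 99.7% band of the plate's sample wells, on either side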
Target sequence (P21728 whole entry, looked up): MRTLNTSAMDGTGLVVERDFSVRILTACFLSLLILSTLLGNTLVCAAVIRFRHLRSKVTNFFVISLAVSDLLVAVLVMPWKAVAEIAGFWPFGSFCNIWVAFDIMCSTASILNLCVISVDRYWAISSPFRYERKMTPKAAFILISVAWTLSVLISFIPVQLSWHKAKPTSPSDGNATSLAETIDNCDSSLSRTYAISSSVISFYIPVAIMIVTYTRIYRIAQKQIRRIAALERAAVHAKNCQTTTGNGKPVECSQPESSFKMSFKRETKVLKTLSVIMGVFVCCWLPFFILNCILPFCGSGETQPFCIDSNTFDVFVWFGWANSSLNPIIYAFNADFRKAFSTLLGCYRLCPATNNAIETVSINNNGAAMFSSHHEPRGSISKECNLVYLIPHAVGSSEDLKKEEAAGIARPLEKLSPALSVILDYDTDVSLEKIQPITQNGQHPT
Active calls of the source: *; . = no result given. Many of the other results were omitted from the sample, so hits are more common in it than they were.

SMILES	DAT uptake mod	FAK inh	CD11b adhes enh	PTK2B oligo ant	Mac1 fbg inh	D1 allo mod
CC1CN(C(=O)Nc2ccc3snnc3c2)c2ccccc21 (configuration not stated)	2.6*	.	-1	.	5	-3.4
O=C(Nc1nc(-c2nc3ccccc3s2)cs1)C1CC1	0.76	.	-1	.	1	-3.4*
Cn1c(C(=O)NCCCN2CCN(c3ccc(F)cc3)CC2)cc2c(=O)n(C)c3ccccc3c21	.	.	.	.	.	-5.2*
CCC12CCCN3CCC4(C(=C(C(=O)OC)C1)Nc1ccccc14)C32 (configuration not stated)	-0.91	2	1	0.3	-13	-0.098
CCOc1ccccc1N(CC(=O)Nc1cc(OC)ccc1OC)S(C)(=O)=O	-9.1*	-1	3	-0.16	-13	.
CCCn1c(SCC(=O)N2CCN(c3ccc(OC)cc3)CC2)nc2c1c(=O)n(C)c(=O)n2C	-0.68	-1	-2	-0.35	3	-5.2*
COc1cccc(C(=O)OCn2nnc3ccccc3c2=O)c1OC	-0.84	.	.	.	.	5.2*
Cc1cc2cc(CCNC(=O)c3c(-c4ccccc4Cl)noc3C)c(=O)[nH]c2cc1C	-0.24	.	0	.	-3	-3.7*
CCOC(=O)Cc1c(C)nc2c(-c3ccc(OC)cc3)c(C)nn2c1C	0.85	-1	-3	-1.1	34	.
O=C(Cc1cccs1)N1CCCC(c2nc3c(nnn3Cc3cccc(Cl)c3)c(=O)[nH]2)C1 (configuration not stated)	2.3*	1	1	-1.1	0	0.7
COC(=O)C1=C[C@@H](C(=O)OC)[C@@H]2C3=C(C(=O)[C@]2(CC(C)C)NC(=O)c2ccccc2)[C@H](C)n2c(=O)n(-c4ccccc4)c(=O)n2[C@@H]3C1	-2.5*	.	.	.	.	.
O=c1c2c(nc3cc(-c4ccc(F)cc4)[nH]n13)CCCC2	-0.57	1	0	-0.76	9	-5.3*
CCOC(=O)C(C)Oc1ccc(C2NC(=O)NC(C)=C2C(=O)Nc2ccccc2C)cc1 (configuration not stated)	0.54	1	2	0.33	-9	-1.2
c1ccc(Oc2cc(-c3ccccc3)nc(-c3ccccc3)n2)cc1	.	.	-1	.	-4	.
CCn1c(=O)cc(OCC(=O)N(C)C2CCCCC2)c2ccccc21	2.4*	-6	0	0.85	-29	.
CCc1ccc(C(=O)N2CCCC2)s1	0.037	2	-2	0.17	-33	0.25
CC(C)OCCCN1CN(S(=O)(=O)c2cccc(Cl)c2)c2nc3ccccc3nc21	0.72	-4	.	0.56	.	.
O=S(=O)(Nc1c(S(=O)(=O)c2ccccc2)c2nc3ccccc3nc2n1C1CCCCC1)c1ccccc1	.	.	.	-2.3	.	.
CCOC(=O)C1=C(C)Nc2ccccc2N=C1NC(=O)Cc1ccc(OC)cc1	.	.	-1	-0.11	-2	.
Cn1c(=O)c2c(nc(Br)n2Cc2c(F)cccc2Cl)n(C)c1=O	.	.	-3	.	2	-0.87
CCNc1nc(OC)nc(N2CCC(Cc3ccccc3)CC2)n1	.	.	0	.	35	.
O=S1(=O)C=C(Sc2nnc(-c3ccccc3)o2)c2ccccc21	.	.	-3	-2.1	6	-2.9*
Cc1c2c(nc3c(C(=O)NC4CC4)cnn13)CCCC2	0.48	-2	-2	0.64	1	1.1
COCCn1c(C)cc(C2=NNC(=Nc3ccc(OC)cc3)SC2)c1C	1.6	-4	81*	-0.39	23	.
COc1ccc2noc3c2c1C(=O)c1ccccc1-3	.	.	.	.	.	5*
CC(=O)c1cccc(NC(=O)COC(=O)[C@@H](NC(=O)OCc2ccccc2)C(C)C)c1	.	.	6	.	6	.
Cn1cccc1Cc1nnc(SCC(=O)Nc2ccc3c(c2)OCO3)n1CCc1ccccc1	1.2	.	3	.	1	-0.23
Cc1ccc2nsnc2c1S(=O)(=O)N(Cc1cc2cccc(C)c2[nH]c1=O)CC1CCCO1 (configuration not stated)	-0.57	-1	-2	-0.56	-11	-5.1*
CCSc1nc(N)c2c(C)c(C)sc2n1	-0.82	2	.	0.59	.	.
Cn1c(=O)c(C(=O)Nc2ncccc2O)c(O)c2ccccc21	2.2*	.	0	-1.2	-8	-0.016
